PubChem BioAssay (NCI)
This is part of a sample that, as a whole, favours compounds with a hit. Of some 83,000 tested, about 20% had one in any assay.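 The endpoint reported here, percent growth, reads 100 for growth as untreated, 0 for no net growth and -100 for all cells dead.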 Unmarked numbers belong to inactive results. Active and inactive are the calls of the source. The calls were made as follows: active = growth percent below 10; inactive = the rest.

Key:
Experiment in all cases: NCI-60 one-dose screen, 48 h (100 = growth as untreated, 0 = no growth, -100 = all killed)
Conditions in all cases: 10 µM unless noted
SK-MEL-2 melanoma = test system: SK-MEL-2 melanoma
EKVX NSCLC = test system: EKVX NSCLC
SN12C renal = test system: SN12C renal
UO-31 renal = test system: UO-31 renal
TK-10 renal = test system: TK-10 renal
ACHN renal = test system: ACHN renal
CAKI-1 renal = test system: CAKI-1 renal
CCRF-CEM leukemia = test system: CCRF-CEM leukemia
SR leukemia = test system: SR leukemia
RPMI-8226 leukemia = test system: RPMI-8226 leukemia
OVCAR-8 ovarian = test system: OVCAR-8 ovarian
OVCAR-5 ovarian = test system: OVCAR-5 ovarian
OVCAR-4 ovarian = test system: OVCAR-4 ovarian
SK-OV-3 ovarian = test system: SK-OV-3 ovarian
IGROV1 ovarian = test system: IGROV1 ovarian
OVCAR-3 ovarian = test system: OVCAR-3 ovarian
HS 578T breast = test system: HS 578T breast
NCI/ADR-RES ovarian = test system: NCI/ADR-RES ovarian
MOLT-4 leukemia = test system: MOLT-4 leukemia
A498 renal = test system: A498 renal

## CC(=O)c1cccc(NS(=O)(=O)c2cccc(C(=O)Nc3ccc(Br)cc3)c2)c1
SK-MEL-2 melanoma
  growth: 50.6% [25 µM]
EKVX NSCLC
  growth: 27.1% [25 µM]
SN12C renal
  growth: 58% [25 µM]
UO-31 renal
  growth: 41% [25 µM]
TK-10 renal
  growth: 80.7% [25 µM]
ACHN renal
  growth: 61.5% [25 µM]
CAKI-1 renal
  growth: 39.6% [25 µM]
CCRF-CEM leukemia
  growth: 47.7% [25 µM]
SR leukemia
  growth: 60.6% [25 µM]
RPMI-8226 leukemia
  growth: 30.4% [25 µM]
OVCAR-8 ovarian
  growth: 57.1% [25 µM]
OVCAR-5 ovarian
  growth: 77.9% [25 µM]
OVCAR-4 ovarian
  growth: 47.6% [25 µM]
SK-OV-3 ovarian
  growth: 58.1% [25 µM]
IGROV1 ovarian
  growth: 62.4% [25 µM]
OVCAR-3 ovarian
  growth: 66.1% [25 µM]
HS 578T breast
  growth: 80.6% [25 µM]
NCI/ADR-RES ovarian
  growth: 34.7% [25 µM]

## COc1ccccc1/C=C1\COc2ccc(-c3ccccc3)cc2C1=O
SK-MEL-2 melanoma
  growth: 44.7%
EKVX NSCLC
  growth: 94%
SN12C renal
  growth: 54%
UO-31 renal
  growth: 49.3%
TK-10 renal
  growth: 52%
ACHN renal
  growth: 60.8%
CAKI-1 renal
  growth: 86.4%
CCRF-CEM leukemia
  growth: -25.3% (active)
MOLT-4 leukemia
  growth: -18% (active)
RPMI-8226 leukemia
  growth: -37.3% (active)
OVCAR-8 ovarian
  growth: 36.1%
OVCAR-5 ovarian
  growth: 104%
OVCAR-4 ovarian
  growth: 76.1%
SK-OV-3 ovarian
  growth: 50.7%
IGROV1 ovarian
  growth: 56.6%
OVCAR-3 ovarian
  growth: -29% (active)
HS 578T breast
  growth: 38.9%
NCI/ADR-RES ovarian
  growth: -45.6% (active)

## COc1cc2nc(-c3ccc(C(F)(F)F)cc3)cc(OCCN3CCCC3)c2cc1OC
SK-MEL-2 melanoma
  growth: 105%
EKVX NSCLC
  growth: 68.8%
SN12C renal
  growth: 72.2%
UO-31 renal
  growth: 54.2%
TK-10 renal
  growth: 92.9%
ACHN renal
  growth: 84.1%
CAKI-1 renal
  growth: 68.7%
CCRF-CEM leukemia
  growth: 77.8%
SR leukemia
  growth: 29.9%
RPMI-8226 leukemia
  growth: 55.9%
OVCAR-8 ovarian
  growth: 91%
OVCAR-5 ovarian
  growth: 67.6%
OVCAR-4 ovarian
  growth: 94.9%
SK-OV-3 ovarian
  growth: 86.3%
IGROV1 ovarian
  growth: 60.9%
OVCAR-3 ovarian
  growth: 97.3%
HS 578T breast
  growth: 79.8%
NCI/ADR-RES ovarian
  growth: 72.9%

## C1=C2CNCC3=Cc4ccc5ccccc5c4OC23Oc2c1ccc1ccccc21
SK-MEL-2 melanoma
  growth: 51.9%
EKVX NSCLC
  growth: 66.4%
SN12C renal
  growth: 63.2%
UO-31 renal
  growth: 36.3%
TK-10 renal
  growth: 89.7%
ACHN renal
  growth: 37.2%
CAKI-1 renal
  growth: 31.1%
CCRF-CEM leukemia
  growth: 43.3%
MOLT-4 leukemia
  growth: 45.8%
RPMI-8226 leukemia
  growth: 70.5%
OVCAR-8 ovarian
  growth: 53.9%
OVCAR-5 ovarian
  growth: 70%
IGROV1 ovarian
  growth: 39.9%
OVCAR-3 ovarian
  growth: -19.1% (active)
HS 578T breast
  growth: 52.5%
NCI/ADR-RES ovarian
  growth: -21.4% (active)

## CCOC(=O)N1CCc2c(sc3nc4nc[nH]n4c(=O)c23)C1
SK-MEL-2 melanoma
  growth: 96.6%
EKVX NSCLC
  growth: 92.4%
SN12C renal
  growth: 97.3%
UO-31 renal
  growth: 81.9%
TK-10 renal
  growth: 105%
ACHN renal
  growth: 103%
A498 renal
  growth: 82.3%
CCRF-CEM leukemia
  growth: 97.8%
MOLT-4 leukemia
  growth: 100%
SR leukemia
  growth: 101%
RPMI-8226 leukemia
  growth: 98.2%
OVCAR-8 ovarian
  growth: 103%
OVCAR-5 ovarian
  growth: 110%
SK-OV-3 ovarian
  growth: 96.7%
IGROV1 ovarian
  growth: 91.4%
OVCAR-3 ovarian
  growth: 105%
HS 578T breast
  growth: 95.8%
NCI/ADR-RES ovarian
  growth: 97%

## CCCCCCC/C=C/[C@H]1O[C@]2(O)C(=O)C=C3C[C@@H](O[C@@H]4O[C@H](CO)[C@@H](O)C(O)[C@@H]4O)C[C@@H]3[C@H]2C=C1C (some centres not stated)
SK-MEL-2 melanoma
  growth: -28.5% (active)
EKVX NSCLC
  growth: 72.4%
SN12C renal
  growth: 1.69% (active)
UO-31 renal
  growth: -88.1% (active)
TK-10 renal
  growth: 4.93% (active)
ACHN renal
  growth: -4.43% (active)
A498 renal
  growth: 71.2%
CCRF-CEM leukemia
  growth: 9.27% (active)
MOLT-4 leukemia
  growth: -6.66% (active)
SR leukemia
  growth: -26.4% (active)
RPMI-8226 leukemia
  growth: -23.6% (active)
OVCAR-8 ovarian
  growth: -20.5% (active)
OVCAR-5 ovarian
  growth: 12%
OVCAR-4 ovarian
  growth: 29.6%
SK-OV-3 ovarian
  growth: 57.6%
IGROV1 ovarian
  growth: -7.08% (active)
OVCAR-3 ovarian
  growth: -75.4% (active)
HS 578T breast
  growth: 29.1%
NCI/ADR-RES ovarian
  growth: -6.45% (active)

## COc1cc(C2NC(c3cc(OC)c(OC)c(OC)c3)C(C#N)(C#N)C2(C#N)C#N)cc(OC)c1OC (configuration not stated)
SK-MEL-2 melanoma
  growth: 101%
EKVX NSCLC
  growth: 97.6%
SN12C renal
  growth: 100%
UO-31 renal
  growth: 83.8%
TK-10 renal
  growth: 103%
ACHN renal
  growth: 97.7%
A498 renal
  growth: 107%
CCRF-CEM leukemia
  growth: 136%
MOLT-4 leukemia
  growth: 96.8%
SR leukemia
  growth: 118%
RPMI-8226 leukemia
  growth: 102%
OVCAR-8 ovarian
  growth: 106%
OVCAR-4 ovarian
  growth: 100%
IGROV1 ovarian
  growth: 106%
OVCAR-3 ovarian
  growth: 110%
HS 578T breast
  growth: 89.2%
NCI/ADR-RES ovarian
  growth: 97.8%

## Nc1ccccc1NC(=O)c1ccc(CN2CCC/C(=C\c3cccc(Cl)c3)C2=O)cc1
SK-MEL-2 melanoma
  growth: 11.1%
EKVX NSCLC
  growth: 20.4%
SN12C renal
  growth: 5.8% (active)
UO-31 renal
  growth: 22.6%
TK-10 renal
  growth: 4.89% (active)
ACHN renal
  growth: 5.98% (active)
CCRF-CEM leukemia
  growth: 4.02% (active)
MOLT-4 leukemia
  growth: 1.63% (active)
SR leukemia
  growth: 10.4%
RPMI-8226 leukemia
  growth: -18.7% (active)
OVCAR-8 ovarian
  growth: 10.2%
OVCAR-5 ovarian
  growth: 36.7%
OVCAR-4 ovarian
  growth: 33.7%
SK-OV-3 ovarian
  growth: 13.1%
IGROV1 ovarian
  growth: 17.8%
OVCAR-3 ovarian
  growth: 5.7% (active)
HS 578T breast
  growth: 43.1%
NCI/ADR-RES ovarian
  growth: 5% (active)
